In the library only some 5.1% were active in any assay of this set; here they are far more common.
CRFR2-BP antag: antagonists of CRF-binding protein/CRF-R2 receptor complex. actives 0.59% (n = 350,000). HEK293 CRF-R2/CRF-BP, CRF-induced calcium fluorescence. inhibition, % at 11.8 µM;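 active means inhibition of the ligand-induced calcium signal above about 50% at the single tested concentration, limit read from the data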
MPTP block: permeability transition pore inhibition; isolated mouse mitochondria, Ca2+ swelling absorbance, 30 min; inhibition, % at 10 µM; actives 1.4% (n = 360,000); AID 602449;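 active means inhibition of 50% or more, scaled per plate between neutral and stimulator controls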;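 further: 0% = DMSO wells given calcium and 100% = 1 mM EGTA wells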
ANO1 block: blocks the mouse calcium-activated chloride channel TMEM16A; normalized B-score (activity score, 25-100; higher = stronger inhibition) at 10 µM; AID 588511; HEK293 TMEM16A/YFP iodide influx fluorescence, ionomycin; actives 1.2% (n = 310,000);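 active means ratio plate-corrected score three or more library SD toward inhibition, starting fluorescence score within five deviations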;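 further: score derived from kinetic fluorescence span divided by baseline fluorescence per well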
CRFR2-BP ag: agonists of human CRF-binding protein/CRF-R2 receptor complex; activation, % at 13.2 µM; HEK293 CRF-R2/CRF-BP, calcium dye fluorescence (FLIPR); percent of saturating CRF peptide response; actives 0.46% (n = 350,000);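 active means activation of at least 50%, plus an integration ratio under a set limit after plate pattern correction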;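 further: plate controls were neutral control wells without compound for no effect and CRF at EC100 for full effect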
GRIN3A LBD mod: NR3A (human) ligand-binding domain modulation. Tm shift relative to glycine control, % at 25 µM. actives 2.5% (n = 340,000). AID 1259313. NR3A LBD differential scanning fluorimetry, Tm shift; 0% = protein alone, 100% = glycine-bound protein;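 active means melting temperature shift of at least 10% of the positive control shift, at one fixed dose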
TMEM16A act: mouse TMEM16A channel activation, primary screen; B-score at 10 µM; AID 623877; Q8BHY3; actives 0.3% (n = 340,000); HEK293 TMEM16A/YFP-H148Q/I152L, iodide quench fluorescence; active compounds read low;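 active means fluorescence-ratio B-score plate-corrected deviation score at least 3 library SD below zero, with starting fluorescence score within 5 deviations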;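 further: channel opened by trigger with iodide after compound preincubation; score built on the fluorescence ratio of max minus min over baseline; more negative score means more quench and so TMEM16A activation or potentiation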
Numbers without * were called inactive; i = inactive; nt = not tested or not shown.

SMILES	CRFR2-BP antag	MPTP block	ANO1 block	CRFR2-BP ag	GRIN3A LBD mod	TMEM16A act
Nc1nonc1-n1nnc(C(=O)N/N=C/c2ccccc2)c1CSc1ccc(Cl)cc1	-77	9	i	110*	30*	i
COc1ccc([N+](=O)[O-])cc1NC(=O)c1ccccc1SC	100*	0	i	-7	-1	i
COc1ccc(Cl)cc1NC(=O)c1cc(-c2ccc(C)cc2O)n[nH]1	10	5	i	0	12*	i
Nc1ccc(C(=O)OCc2nc3c(ccc4ccccc43)[nH]2)cc1	-22	-5	i	-1	27*	i
COc1cc(/C=N/NC(=O)CSc2cc(C)c(Br)cc2C)ccc1O	-6	19	i	-1	7	i
CC(SCc1ccc(C(=O)O)o1)c1ccc(C(=O)O)o1 (stereo unspecified)	16	0	i	2	0	i
Clc1ccc2[nH]c(-c3ccccc3)cc2c1	-15	3	25*	3	20*	i
COc1cc(C=O)ccc1Oc1cnccn1	56*	-3	i	0	-4	i
CC(=O)NNC(=S)Nc1cc(S(=O)(=O)N(C)C)ccc1C	-3	-2	i	-2	0	i
CC(C)Cc1cc(C(=O)N2CCCC(CO)(Cc3ccc(F)cc3F)C2)n[nH]1 (stereo unspecified)	-30	0	i	1	2	i
CNCC(=O)Nc1c(C)n[nH]c1C	12	3	i	-2	14*	i
O=C(N/N=C/c1cccc(Oc2ccccc2)c1)c1cccc(O)c1	2	0	i	1	10	i
COc1cc(C(=O)N2C[C@H]3CC[C@H]2C3)ccc1OC1CCN(C(C)=O)CC1	-11	3	i	0	13*	i
NNc1nc(NCc2ccccc2)nc(N2CCOCC2)n1	4	0	i	3	14*	i
Cc1c(C(=O)Nc2ccc(F)c(F)c2)oc2ccc(S(=O)(=O)N3CCCCC3)cc12	-52	26	i	2	31*	i
Cc1ccc(N(CC(=O)N2CCN(c3ccc(F)cc3)CC2)S(=O)(=O)c2c(C)noc2C)cc1	-31	-1	i	0	0	i
O=[N+]([O-])c1cccc(-c2nc(-c3ccccn3)no2)c1	59*	1	i	-1	0	i
O=S(=O)(N/N=C/c1ccccc1OCc1ccc(Cl)cc1)c1ccccc1	18	9	i	0	13*	i
COc1ccc(C(O)c2nc(-c3cccs3)cs2)cc1 (stereo unspecified)	nt	0	nt	nt	nt	nt
NC(=O)C1CCN(c2oc(-c3ccccc3F)nc2S(=O)(=O)c2ccc(Cl)cc2)CC1	-8	2	i	0	4	i
COc1ccc(-c2[nH]n(-c3ccc([N+](=O)[O-])cc3)c(=O)c2C=NCc2ccc(F)cc2)cc1	-8	7	i	2	-2	i
CSCCNC(=O)c1ccc2nc(C3CCCCC3)oc2c1	-2	-1	i	0	-1	i
CCN(CC)CCCNc1ccc2ncn3c4ccc(O)cc4c(=O)c1c23	-245	-1	nt	215*	-2	i
CCOc1ccc(-c2[nH]ncc2-c2ccc(Cl)cc2)c(O)c1	7	1	i	1	22*	i
N/C(Cc1ccc([N+](=O)[O-])cc1)=N\OC(=O)c1ccccc1Br	11	1	i	-2	12*	i
SMILES	CRFR2-BP antag	MPTP block	ANO1 block	CRFR2-BP ag	GRIN3A LBD mod	TMEM16A act
Cc1ccc(C2CC(=O)Oc3cc(C)c(Br)c(C)c32)cc1 (stereo unspecified)	-6	-2	nt	2	18*	i
COc1ccc(CN(C)C(=O)CNC(=O)c2cccs2)c(OC)c1	5	1	nt	0	2	i
CSc1nsc(N/N=C/c2ccc3c(c2)OCO3)c1C#N	11	1	i	3	5	i
COc1ccc(N2CCN(C(CNC(=O)C(=O)NCC3CCCO3)c3ccco3)CC2)cc1 (stereo unspecified)	6	29	i	6	10*	i
O=C(c1cc2nc(-c3ccccc3)cc(-c3ccccc3)n2n1)N1CCN(C(=O)c2ccco2)CC1	55*	-4	i	0	0	i
O=C(NCc1ccccc1)c1cccc(NC(=O)C2CC2)c1	12	0	nt	0	-2	nt
COc1ccc(C(=O)Nc2ccc(C)cn2)c(OC)c1	12	2	100*	0	0	i
COC(=O)c1cc(-c2ccc(S(=O)(=O)N3CCCCC3)cc2)c(C(F)(F)F)s1	-24	6	i	4	0	i
O=C(Nc1ccc(N2CCOCC2)c(Cl)c1)c1c(F)c(F)c(F)c(F)c1F	34	14	i	5	-5	i
NC(=O)c1ccccc1NC(=O)Nc1cccc(Cl)c1	-21	0	i	2	28*	i
Cc1nc2ccccc2n1CCOc1ccc([N+](=O)[O-])cc1	96*	0	i	-2	-1	i
COC(CNC(=O)c1ccc2nc(-c3cccs3)c(-c3cccs3)nc2c1)OC	13	0	i	0	16*	i
COc1cc(/C=N/NC(=S)NC2CC3C=CC2C3)cc(OC)c1OC (stereo unspecified)	-13	3	i	-1	-1	i
Cc1ccc(NC(=S)NCCC2=CCCCC2)cc1	0	0	i	-1	-7	i
O=C(Cc1nnc(NC(=O)c2ccccc2)s1)N/N=C/c1cccc(O)c1	-33	2	i	1	41*	i
CC(Sc1nnc(Cc2cccs2)n1C1CC1)C(=O)NC1CCS(=O)(=O)C1 (stereo unspecified)	63*	1	nt	1	3	i
COc1nc(SC)nc(Cl)c1Cc1ccc(OC(C)C)cc1	-5	1	i	6	0	i
O=S(=O)([O-])C(c1ccccc1)[n+]1ccccc1 (stereo unspecified)	-10	0	i	0	21*	i
NC(=O)N/N=C/c1ccc(-c2ccc([N+](=O)[O-])cc2)o1	-16	1	i	0	2	i
CCCCCCOC(=O)Nc1ccc(S(=O)(=O)Nc2cccc([N+](=O)[O-])c2)cc1	9	17	i	-1	30*	i
c1ccc(-n2c(-c3ccncc3)nnc2-c2ccco2)cc1	56*	-1	i	0	1	i
Cc1cc(C)c(NS(=O)(=O)c2ccc(NC(=O)c3cccs3)cc2)c(C)c1	-40	6	i	11	25*	i
CCOC(=O)c1c(NC(=O)CSc2nc3ccc(C)cc3[nH]2)sc2c1CC(C)(C)NC2(C)C	-22	2	i	-1	-2	i
COc1cc([N+](=O)[O-])ccc1NC(=O)Nc1cnccn1	12	1	i	0	-6	i

Source: PubChem (several laboratories)
